Rows were chosen to be rich in hits. Some 5.8% of all compounds tested hit in one or more screens of this group.
MCF10A rereplic = inducers of DNA re-replication in MCF 10A breast cells. 2.9% of 350,000 active. Potency, µM (highest dose often 46.1 µM), without a hit: top-dose activity, positive = re-replication, usual class: activators. MCF 10A DNA re-replication, Hoechst nuclear intensity, 48 h. AID 624296; further: % of control where 0% means no effect; nearly all actives have a fitted effect of over 50% in size
KB-3-1 cytotox = KB-3-1 parental cell cytotoxicity | Potency, µM (series often up to 46.1 µM), usual class: cytotoxic | KB-3-1 viability, CellTiter-Glo ATP luminescence, 72 h | AID 1347075 | 1.4% of 400,000 active; further: on the % scale 0 is the no-effect control and ±100 the full control effect; nearly all actives have a fitted effect of over 60% in size
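Viability of parental KB-3-1 cells, measured by CellTiter-Glo luminescence, followed a 72 h incubation at 37 °C with pinned compounds in phenol-red-free DMEM containing 10% FBS.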
KB-V1 cytotox = kills drug-selected multidrug resistant KB-V1 cells; 3.4% of 400,000 active; Potency, µM (series often up to 46.1 µM), actives largely listed as cytotoxic; KB-V1 MDR cells viability, CellTiter-Glo, 72 h; further: on the % scale 0 is the no-effect control and ±100 the full control effect; nearly all actives have a fitted effect of over 60% in size
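Cytotoxicity toward P-gp-expressing KB-V1 cells was determined as loss of CellTiter-Glo luminescence after 72 h at 37 degrees C. Compounds were tested in quantitative HTS format across a concentration range, with curves fitted to normalized data.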
SW480 rerep = induces DNA re-replication in SW480 colon adenocarcinoma cells; SW480 DNA re-replication, Hoechst DNA content imaging, 48 h; Potency, µM (highest dose often 46.1 µM), inactives show at the top dose re-replication activation, actives largely listed as activators; 1.8% of 340,000 active; AID 624297; further: % of control where 0% means no effect; nearly all actives have a fitted effect of over 55% in size
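250 cells/well; 23 nL cpd via pin tool; 48 hr, 37 C, 5% CO2; Hoechst 40 min; imager read of total nuclear intensity, ex 405/em 500-530 nm.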
PINK1 modulator = modulators of PINK1 expression | 0.2% of 410,000 active | PINK1 immunofluorescence, high-content cytometry, 24 h | Potency, µM (highest dose often 76.6 µM), without a hit: at the highest dose activation (PINK1 increase), usual class: activators; active means well fitted activation curve with a large enough effect; inconclusive means small, poorly fitted or top-dose-only effect; cell line not stated here; further: % of control where 0% means no effect; nearly all actives have a fitted effect of over 65% in size
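Stable cell line treated 24 h with compounds at 5 concentrations (CCCP controls), then fixed and immunostained for PINK1 plus nuclear and cell stains; PINK1 immunofluorescence quantified by laser-scanning microplate cytometry.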
ALOX12 inh = inhibitors of human 12S-lipoxygenase ALOX12; P18054; purified 12hLO, xylenol orange hydroperoxide absorbance; Potency, µM (highest dose often 108 µM), for the others: at the highest dose activity change, negative = inhibition, usual class: inhibitors; 1.1% of 580,000 active; AID 1671190; further: on the % scale 0 is the no-effect control and ±100 the full control effect
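Hydroperoxide product was detected by ferrous iron/xylenol orange as the 573 to 405 nm absorbance ratio. Arachidonic acid at 40 uM (final) was turned over for 30 min at room temperature by 150 nM human 12hLO, pH 7.0 Hepes buffer, after 15 min compound preincubation.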
* marks the source's active call; other numbers are inactive results; i = inactive; ? = inconclusive; nt = no result shown; [ ] = remark or other dose. Unless noted, the call rests on the fitted dose curve; in most records, active means well fitted curve in the direction sought with a large enough effect; inconclusive means small, poorly fitted or top-dose-only effect, or another doubt; inactive means no such curve, though single readings can be large; an effect the other way counts as inactive or inconclusive. Potency means the concentration at half of the fitted maximal effect.

SMILES	MCF10A rereplic	KB-3-1 cytotox	KB-V1 cytotox	SW480 rerep	PINK1 modulator	ALOX12 inh
COc1ccc(Cc2c(-c3cccc(Br)c3)nc3c(C)cc(Br)cn23)c(C)c1	nt	i	i	nt	0.9%	?
O=c1[nH]c2cc(O)ccc2c2ccccc12	nt	nt	nt	nt	nt	-10.7%
O=C(N/N=C/c1c(O)n(-c2ccccc2Cl)c(=O)c2ccccc12)C1COc2ccccc2O1 (centres undefined)	20.6µM*	?	?	?	-2.2%	nt
CNC(=O)CC1C(=O)N(c2ccc(OC)cc2)C(=S)N1NC(=O)c1cccc(F)c1 (centres undefined)	?	i	i	2.31µM*	-0.4%	180.5%
Cc1cccn2c(=O)c3cc(C(=O)NCc4ccc(F)cc4)c(=N)n(CC4CCCO4)c3nc12 (centres undefined)	15.2%	i	i	?	1.2%	-22.8%
CC(=O)Nc1ccc(-c2csc(NC3CC3)n2)c(F)c1	nt	nt	nt	nt	nt	14.1µM*
Cc1ccc(C(=O)NC(=S)Nc2ccc(S(=O)(=O)N(C)c3ccccc3)cc2)cc1	5.2%	i	i	-3.4%	7.9%	31.6µM*
CCCCC(=O)NC(c1ccccc1)c1ccc2cccnc2c1O (centres undefined)	?	?	13µM*	0.517µM*	1.3%	-5.5%
Cc1ccc(NC(=O)CN(c2ccccc2)S(=O)(=O)N(C)C)cc1	3.5%	i	14.6µM*	-1.1%	-0.4%	-8.6%
CCCC(C)NC(=O)c1cccc2c(C)c(C)[nH]c12 (centres undefined)	nt	nt	nt	nt	nt	1.5%
COc1ncccc1-c1cc2c(ccn2CC2CCN(C)CC2)c(N2CCOCC2)n1	nt	nt	nt	nt	nt	62.2%[176 µM]
COc1cc2c(cc1NC(=O)CCCN1C(=O)CCC1=O)oc1ccccc12	0.1%	i	i	8.0%	0.5%	0.0%
Cn1c(CSCc2ccc(F)cc2)nnc1SCC(=O)Nc1nccs1	7.2%	?	23.1µM*	-0.4%	-7.4%[38.3 µM]	0.0%
CCC(=O)NC(c1ccccc1)c1cccs1 (centres undefined)	nt	nt	nt	nt	nt	18.2%
O=C(CSCC(=O)N1CCN(c2ccccc2)CC1)Nc1nc(-c2ccc(Cl)s2)cs1	20.2%	i	i	-1.8%	2.4%	-7.0%
CC(C)C[C@@H]1N[C@H](C(=O)NCC2CC2)Cc2c[nH]c3cccc1c23	nt	nt	nt	nt	nt	58.0%[176 µM]
OCc1nc2ccccc2n1CC(O)COc1ccccc1F (centres undefined)	nt	nt	nt	nt	nt	7.5%
COc1ccc(C(C)(C)C)cc1NC(=O)c1[nH]c(C)c(C(C)=O)c1C	18.4µM*	?	?	?	6.5%	?
O=C(NCc1ccccc1)c1noc2c1CCCCC2	?	i	20.6µM*	?	-1.6%[38.3 µM]	18.7%
COc1cccc(C(=O)N2N=C(c3ccccc3)CC2(O)C(F)(F)F)c1 (centres undefined)	?	i	16.4µM*	0.8%	1.8%	2.1%
Cc1ccc(CNC(=O)[C@@]23CCCC[C@H]2N(C)C(=O)CC3)cc1	nt	nt	nt	nt	nt	4.7%
O=C(c1ccccc1)N1CCN(CC(O)COCC2CC=CCC2)CC1 (centres undefined)	3.6%	i	9.2µM*	-12.0%	2.9%	-6.7%
Fc1cccc(Cl)c1CSc1ccc(-c2cccnc2)nn1	23.1µM*	i	i	12.4%	-0.9%	-18.8%
C=C1C(=O)OC2C=C(C)CCC=C(C)CCC12 (centres undefined)	nt	nt	nt	nt	nt	-21.1%[57.4 µM]
CNC(=O)c1ccc(NC(=O)CSCc2csc(-c3ccccc3)n2)cc1	nt	nt	nt	nt	nt	-3.3%
CCc1ccc(OCCNC(=O)c2ccccc2SCc2ccccc2)cc1	16.4µM*	?	?	8.0%	3.4%	23.6%
CC(C)N(C(=O)[C@H]1C[C@H](CC(=O)NCC23CC4CC(CC(C4)C2)C3)C(=O)N2CCc3c([nH]c4ccc(Cl)cc34)[C@]12C)C(C)C	5.5%	?	?	?	35.5µM*	-16.7%
O=C1/C(=C/c2ccco2)SC(=S)N1CC1CCCO1 (centres undefined)	-8.1%	i	i	?	-1.0%	?

Bioassay records (PubChem)
